From PubChem BioAssay (Tox21)
Records with an inconclusive call do not appear. Calls of active or inactive are those of the source. Unless noted, calls come from the whole dose curve.

Legend:
[1] = Nuclear factor erythroid 2-related factor 2/antioxidant responsive element (Nrf2/ARE) small molecule agonists: qHTS cell viability counter screen in human keratinocytes (AID 1919968; active = well fitted curve in the direction sought with a large enough effect in the repeat runs; an effect the other way counts as inactive or inconclusive; note: nearly all actives have a fitted effect of over 55% in size; note: potency is the fitted concentration of half-maximal effect)
Procedure, shortened: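 In human HaCaT keratinocytes stably expressing an ARE-driven luciferase, compound exposure lasted 23 h at 37 C under 5% CO2. Viable cells are quantified with a protease-based fluorogenic reagent (CellTiter-Fluor) read 1 h after addition.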

[2] = Nuclear factor erythroid 2-related factor 2/antioxidant responsive element (Nrf2/ARE) small molecule agonists: luciferase reporter gene qHTS assay in human keratinocytes (AID 1919969); note: nearly all actives have a fitted effect of over 35% in size; note: potency is the fitted concentration of half-maximal effect
[3] = molecular target: Gonadotropin-releasing hormone receptor (Homo sapiens) (UniProt P30968); test: Human gonadotropin-releasing hormone receptor (GnRHR) small molecule agonists, calcium flux assay in GnRHR-HEK293 cells (AID 1920063); note: nearly all actives have a fitted effect of over 35% in size
Procedure, shortened: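 Intracellular calcium rise is the read-out: engineered human GnRHR HEK293 cells, dye-loaded, are exposed to DMSO-dissolved compounds and fluorescence at Ex/Em 480/540 is tracked for 3 min.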

[4] = molecular target: KiSS-1 receptor (Homo sapiens) (UniProt Q969F8); test: Human kisspeptin (KISS1R) small molecule agonists, calcium flux assay in KISS1R-HEK293 cells (AID 1920064; active = well fitted curve in the direction sought with a large enough effect in the repeat runs; an effect the other way counts as inactive or inconclusive)
Procedure, shortened: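 Concentration-response testing used 15 concentrations in triplicate on human KISS1R-expressing HEK293 cells. Calcium-dependent fluorescence (Ex/Em 480/540) was followed kinetically for 3 min after compound transfer.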

[5] = G protein-coupled receptor (GPCR) small molecule agonists, calcium flux assay: HEK293 wild type cell line counter screen (AID 1920065)
Procedure, shortened: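 Fluorescence intensity signals activation. After overnight (18 h) culture and a 1 h calcium dye load at 37 C, compounds are added by pin tool and the plate read at 480/540 nm for 3 min in 1 s steps.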

[6] = p53 small molecule agonists, cell-based qHTS assay with human liver microsomes: qHTS cell viability counter screen (AID 1963579); note: nearly all actives have a fitted effect of over 45% in size; note: potency is the fitted concentration of half-maximal effect
Procedure, shortened: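 Cytotoxicity counter screen: p53RE-bla, 4,000 cells/well; 5 h settle, 37 C/5% CO2; cpd + HLM 0.5 mg/mL + NADPH 0.5 mg/mL (final); 16 h, 37 C; CellTiter-Glo, 30 min RT, luminescence.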

[7] = p53 small molecule agonists, cell-based qHTS assay with rat liver microsomes: qHTS cell viability counter screen (AID 1963580); note: nearly all actives have a fitted effect of over 45% in size
Procedure, shortened: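 After the beta-lactamase ratio was read, CellTiter-Glo was added to the same wells and luminescence measured at 30 min; cells had been treated 16 h at 37 C with compounds, rat liver microsomes and NADPH (0.5 mg/mL final each).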

[8] = molecular target: 5-hydroxytryptamine receptor 2A (Homo sapiens) (UniProt P28223); test: 5-hydroxytryptamine receptor 2A (HTR2A) small molecule antagonists, cell-based qHTS assay (AID 1963586); note: nearly all actives have a fitted effect of over 45% in size
Procedure, shortened: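 CHO cells stably expressing human HTR2A were plated for 18 h at 37 C, then loaded with calcium dye for 1 h. Compounds were preincubated 5 min at room temperature before DOI (4 nM solution) was added. Kinetic fluorescence was read for 3 min.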

[9] = molecular target: 5-hydroxytryptamine receptor 2A (Homo sapiens) (UniProt P28223); test: 5-hydroxytryptamine receptor 2A (HTR2A) small molecule agonists, cell-based qHTS assay (AID 1963587); note: nearly all actives have a fitted effect of over 30% in size
Procedure, shortened: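 CHO cells stably expressing human HTR2A, plated 18 h, loaded with calcium dye 1 h at 37 C. Agonist mode: compounds added and intracellular calcium fluorescence recorded kinetically for 2 min at 1 sec intervals.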

[10] = molecular target: Muscarinic acetylcholine receptor M1 (Homo sapiens) (UniProt P11229); test: Cholinergic receptor muscarinic 1 (CHRM1) small molecule antagonists, cell-based qHTS assay (AID 1963588); note: nearly all actives have a fitted effect of over 40% in size; note: potency is the fitted concentration of half-maximal effect
Procedure, shortened: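 Compounds were tested at 15 concentrations in three independent runs. Dye-loaded CHRM1-CHO cells were exposed 5 min at room temperature before stimulation by acetylcholine added at 50nM. Intracellular calcium was read kinetically on FDSS for 3 min.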

[11] = molecular target: Muscarinic acetylcholine receptor M1 (Homo sapiens) (UniProt P11229); test: Cholinergic receptor muscarinic 1 (CHRM1) small molecule agonists, cell-based qHTS assay (AID 1963589); note: nearly all actives have a fitted effect of over 35% in size
Procedure, shortened: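 Fluorescent calcium dye reports M1 activation in stably transfected CHO cells. Compounds, 15 concentrations, added after 1 h dye loading at 37 C; kinetic reading at 1 sec intervals.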

[12] = cAMP Responsive Elements (CRE) small molecule agonists, cell-based qHTS assay (AID 1963590)
Procedure, shortened: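 Compound exposure lasted 3 h at 37 C/5% CO2 in CRE-bla HEK 293T cells grown in assay medium with 10% dialyzed FBS and 25 mM HEPES. Reporter signal came from LiveBLAzer B/G FRET substrate, 2 h, room temperature.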

[13] = cAMP Responsive Elements (CRE) small molecule antagonists, cell-based qHTS assay (AID 1963591; active = well fitted inhibition curve with a large enough effect in the signal ratio in the repeat runs, not every such curve was filed as active; the % refers to the signal ratio)
Procedure, shortened: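 Stimulation used NKH477 at a final 0.25 uM for 3 h in compound-treated CRE-bla HEK293T cells, seeded 18 h beforehand. Reporter activity was measured with LiveBLAzer B/G FRET substrate after 2 h at room temperature.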

[14] = molecular target: Beta-2 adrenergic receptor (Homo sapiens) (UniProt P07550); test: Adrenergic beta2 receptor (ADRB2) small molecule antagonists, cell-based qHTS assay (AID 1963592); note: series mostly up to about 92 µM; nearly all actives have a fitted effect of over 50% in size
Procedure, shortened: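 Assay format: CHO-ADRB2 cells, 18-20hr seeding at 37C/5% CO2, then compound plus 1nM isoproterenol agonist mix for 0.5hr RT. Homogeneous time-resolved fluorescence cAMP detection after 1hr, expressed as 665/615 nm ratio.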

[15] = molecular target: Beta-2 adrenergic receptor (Homo sapiens) (UniProt P07550); test: Adrenergic beta2 receptor (ADRB2) small molecule agonists, cell-based qHTS assay (AID 1963593);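 note: CHO cells stably overexpressing human ADRB2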
Procedure, shortened: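 CHO cells stably over-expressing ADRB2 were plated overnight at 37C, then dosed with compounds plus a stimulation mix containing 100uM IBMX and 25uM Ro-20-1724 for 0.5hr at room temperature. cAMP was measured by HTRF competition, 1hr.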

[16] = molecular target: D(2) dopamine receptor (Homo sapiens) (UniProt P14416); test: Dopamine D2 receptor (DRD2) small molecule agonists, cell-based qHTS assay (AID 1963594); note: nearly all actives have a fitted effect of over 35% in size
Procedure, shortened: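 HEK293 cells stably expressing human DRD2, pre-treated with PDE inhibitor Ro20-1724 (0.1 mM final) and compound 10 min at room temperature, then stimulated with NKH477 (200nM […]) for 30 min. cAMP read by HTRF (665/620 nm).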

[17] = molecular target: D(2) dopamine receptor (Homo sapiens) (UniProt P14416); test: Dopamine D2 receptor (DRD2) small molecule antagonists, cell-based qHTS assay (AID 1963595; active = well fitted inhibition curve with a large enough effect in the signal ratio in the repeat runs, with a control signal flat; the % refers to the signal ratio)
Procedure, shortened: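 Stable D2 receptor HEK293 line, 24 h after seeding. Compound preincubated 10 min, then quinpirole (12 nM) with forskolin analogue NKH477 (200 nM), 30 min, room temperature. Detection by time-resolved FRET of cAMP.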

[18] = p53 small molecule agonists, cell-based qHTS assay: qHTS cell viability counter screen (AID 1963581); note: nearly all actives have a fitted effect of over 45% in size; note: potency is the fitted concentration of half-maximal effect
Procedure, shortened: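 Luminescence from CellTiter-Glo, reflecting ATP content, serves as the cytotoxicity measure; it is taken after the 2 h reporter substrate step in HCT-116 p53RE-bla cells dosed for 16 h at 37 C.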

[19] = p53 small molecule agonists, cell-based qHTS assay (AID 1963582; active = well fitted activation curve with a large enough effect in the signal ratio in the repeat runs, not every such curve was filed as active; the % refers to the signal ratio)
Procedure, shortened: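 After plating, p53RE-bla cells sat 5 h in the incubator; compounds or DMSO vehicle were pinned in; a 16 h incubation at 37 C followed; FRET substrate was added and, 2 h later at RT, fluorescence was measured.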
% is set by controls: 0 for no effect and ±100 for the full control effect.

Chain of Gonadotropin-releasing hormone receptor (Homo sapiens) (P30968 whole entry, looked up): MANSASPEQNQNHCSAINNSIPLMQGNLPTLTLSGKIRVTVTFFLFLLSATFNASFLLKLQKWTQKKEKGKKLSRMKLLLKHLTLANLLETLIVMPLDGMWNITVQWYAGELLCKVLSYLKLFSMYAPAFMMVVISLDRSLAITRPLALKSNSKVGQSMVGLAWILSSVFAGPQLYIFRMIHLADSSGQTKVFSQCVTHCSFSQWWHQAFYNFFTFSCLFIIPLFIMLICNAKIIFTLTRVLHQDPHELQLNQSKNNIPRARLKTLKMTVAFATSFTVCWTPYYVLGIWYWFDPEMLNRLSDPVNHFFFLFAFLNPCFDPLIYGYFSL
Chain of Beta-2 adrenergic receptor (Homo sapiens) (P07550 whole entry, looked up): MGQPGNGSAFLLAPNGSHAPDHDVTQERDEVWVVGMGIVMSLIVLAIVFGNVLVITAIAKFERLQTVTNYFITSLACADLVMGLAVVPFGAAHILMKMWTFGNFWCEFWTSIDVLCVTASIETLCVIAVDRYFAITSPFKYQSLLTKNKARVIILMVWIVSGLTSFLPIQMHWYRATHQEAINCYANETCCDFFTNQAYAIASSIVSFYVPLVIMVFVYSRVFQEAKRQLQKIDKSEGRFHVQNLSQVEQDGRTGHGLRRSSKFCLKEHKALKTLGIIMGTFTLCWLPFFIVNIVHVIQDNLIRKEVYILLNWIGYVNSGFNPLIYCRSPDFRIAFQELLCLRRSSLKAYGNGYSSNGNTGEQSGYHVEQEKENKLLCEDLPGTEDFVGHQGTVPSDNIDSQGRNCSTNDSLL
Chain of KiSS-1 receptor (Homo sapiens) (Q969F8 whole entry, looked up): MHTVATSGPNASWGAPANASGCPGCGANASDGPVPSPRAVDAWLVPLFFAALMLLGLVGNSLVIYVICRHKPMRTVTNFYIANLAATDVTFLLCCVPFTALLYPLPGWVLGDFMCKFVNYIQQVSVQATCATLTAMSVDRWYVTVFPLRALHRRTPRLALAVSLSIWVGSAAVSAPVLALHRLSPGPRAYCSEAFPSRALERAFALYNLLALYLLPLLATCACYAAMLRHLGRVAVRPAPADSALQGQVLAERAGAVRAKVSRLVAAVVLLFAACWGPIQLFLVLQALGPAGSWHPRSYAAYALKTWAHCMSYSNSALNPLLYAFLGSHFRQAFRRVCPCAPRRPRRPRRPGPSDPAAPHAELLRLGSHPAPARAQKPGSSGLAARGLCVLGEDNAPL
Chain of Muscarinic acetylcholine receptor M1 (Homo sapiens) (P11229 whole entry, looked up): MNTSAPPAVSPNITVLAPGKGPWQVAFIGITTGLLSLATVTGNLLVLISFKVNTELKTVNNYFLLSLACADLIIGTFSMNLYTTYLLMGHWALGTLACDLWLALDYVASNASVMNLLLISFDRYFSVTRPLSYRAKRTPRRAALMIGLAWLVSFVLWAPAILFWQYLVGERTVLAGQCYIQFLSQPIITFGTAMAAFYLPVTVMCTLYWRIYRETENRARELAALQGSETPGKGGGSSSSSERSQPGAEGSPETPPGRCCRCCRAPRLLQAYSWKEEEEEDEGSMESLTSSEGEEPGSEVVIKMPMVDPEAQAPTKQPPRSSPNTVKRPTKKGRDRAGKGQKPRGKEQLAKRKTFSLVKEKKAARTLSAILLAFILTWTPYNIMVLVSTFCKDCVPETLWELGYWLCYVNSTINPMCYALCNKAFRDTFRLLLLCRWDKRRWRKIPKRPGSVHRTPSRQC
Chain of 5-hydroxytryptamine receptor 2A (Homo sapiens) (P28223 whole entry, looked up): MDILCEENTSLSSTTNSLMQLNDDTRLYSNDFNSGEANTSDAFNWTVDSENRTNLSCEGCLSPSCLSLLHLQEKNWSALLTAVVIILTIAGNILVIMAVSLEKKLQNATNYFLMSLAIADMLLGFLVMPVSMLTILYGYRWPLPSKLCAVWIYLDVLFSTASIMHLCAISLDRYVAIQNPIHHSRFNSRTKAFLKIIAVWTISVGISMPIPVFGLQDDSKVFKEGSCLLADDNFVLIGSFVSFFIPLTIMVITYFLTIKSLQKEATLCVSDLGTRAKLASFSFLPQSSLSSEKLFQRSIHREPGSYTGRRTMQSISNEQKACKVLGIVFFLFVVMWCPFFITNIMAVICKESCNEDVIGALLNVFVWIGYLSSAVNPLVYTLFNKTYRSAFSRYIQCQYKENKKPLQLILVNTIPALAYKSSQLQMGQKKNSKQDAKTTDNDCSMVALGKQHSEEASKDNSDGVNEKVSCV
Chain of D(2) dopamine receptor (Homo sapiens) (P14416 whole entry, looked up): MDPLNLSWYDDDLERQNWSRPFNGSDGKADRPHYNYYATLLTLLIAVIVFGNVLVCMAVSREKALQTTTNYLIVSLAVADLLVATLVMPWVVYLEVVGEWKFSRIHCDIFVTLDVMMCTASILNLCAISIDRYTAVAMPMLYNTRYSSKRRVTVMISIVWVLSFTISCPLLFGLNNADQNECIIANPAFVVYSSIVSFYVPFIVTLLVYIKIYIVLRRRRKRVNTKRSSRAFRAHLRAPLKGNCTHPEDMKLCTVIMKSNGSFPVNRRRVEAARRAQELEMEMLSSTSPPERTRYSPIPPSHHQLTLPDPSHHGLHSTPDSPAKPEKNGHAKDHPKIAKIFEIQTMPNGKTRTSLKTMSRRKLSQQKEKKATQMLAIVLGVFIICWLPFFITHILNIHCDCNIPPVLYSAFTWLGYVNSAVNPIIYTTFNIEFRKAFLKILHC

CN(C)C(=O)Nc1ccccc1
inactive: Potency [1] | Potency [2] | Potency [3] | Potency [4] | Potency [5] | Potency [6] | Potency [7] | Potency [8] | Potency [9] | Potency [10] | Potency [11] | Potency [12] | Potency [13] | Potency [14] | Potency [15] | Potency [16] | Potency [17]

Cc1cc(C(C#N)c2ccc(Cl)cc2)c(Cl)cc1NC(=O)c1cc(I)cc(I)c1O (stereo not drawn)
active: Potency [1] 29.8 µM | Potency [18] 5.61 µM
inactive: Potency [2] | Potency [3] | Potency [4] | Potency [5] | Potency [6] | Potency [7] | Potency [14] | Potency [16] | Potency [17]

O=C(O)c1cccnc1Nc1cccc(C(F)(F)F)c1
inactive: Potency [1] | Potency [3] | Potency [4] | Potency [5] | Potency [6] | Potency [7] | Potency [18] | Potency [13] | Potency [14] | Potency [16] | Potency [17]
active: Potency [2] 23.7 µM

NCCCC(N)(C(=O)O)C(F)F (stereo not drawn)
inactive: Potency [1] | Potency [2] | Potency [3] | Potency [4] | Potency [5] | Potency [6] | Potency [7] | Potency [8] | Potency [9] | Potency [11] | Potency [12] | Potency [13] | Potency [14] | Potency [15] | Potency [16] | Potency [17]
active: Potency [10] 0.163 µM

CN1CCC[C@@H]1c1cccnc1
inactive: Potency [1] | Potency [2] | Potency [3] | Potency [4] | Potency [5] | Potency [6] | Potency [7] | Potency [18] | Potency [12] | Potency [13] | Potency [14] | Potency [15] | Potency [16]

CC1=C(CC(=O)O)c2cc(F)ccc2/C1=C\c1ccc(S(C)(=O)=O)cc1
inactive: Potency [1] | Potency [2] | Potency [3] | Potency [4] | Potency [5] | Potency [6] | Potency [7] | Potency [18] | Potency [14] | Potency [16]

Cc1ccc(Cl)c(Nc2ccccc2C(=O)O)c1Cl
inactive: Potency [1] | Potency [2] | Potency [3] | Potency [4] | Potency [5] | Potency [6] | Potency [7] | Potency [18] | Potency [14] | Potency [15] | Potency [16] | Potency [17]

COc1ccnc(CS(=O)c2nc3ccc(OC(F)F)cc3[nH]2)c1OC (stereo not drawn)
inactive: Potency [1] | Potency [2] | Potency [3] | Potency [4] | Potency [5] | Potency [6] | Potency [7] | Potency [18] | Potency [12] | Potency [13] | Potency [14] | Potency [16]

Cc1onc(-c2ccccc2Cl)c1C(=O)N[C@@H]1C(=O)N2[C@@H]1SC(C)(C)[C@@H]2C(=O)O
inactive: Potency [1] | Potency [2] | Potency [3] | Potency [4] | Potency [5] | Potency [6] | Potency [7] | Potency [18] | Potency [12] | Potency [14] | Potency [15] | Potency [16] | Potency [17]

CCOC(C)OCC
inactive: Potency [1] | Potency [2] | Potency [3] | Potency [4] | Potency [5] | Potency [6] | Potency [7] | Potency [8] | Potency [9] | Potency [10] | Potency [11] | Potency [12] | Potency [13] | Potency [14] | Potency [15] | Potency [16] | Potency [17]

NC(N)=NCCN1CCCCCCC1
inactive: activity change, negative = cytotoxicity [1] -3.49% [at 0.349 µM] | activity, positive = activation [2] 3.17% [at 0.349 µM] | activity change [3] -0.022% [at 0.217 µM, stronger effect = higher value] | activation [4] 0.591% [at 0.29 µM] | activation [5] 0.864% [at 0.217 µM] | activity change, negative = cytotoxicity [6] 14.9% [at 0.249 µM] | activity change, negative = cytotoxicity [7] 0.194% [at 0.249 µM] | activity change, negative = cytotoxicity [18] -15.6% [at 0.249 µM] | activation [12] -1.51% [at 0.349 µM] | activity change, negative = inhibition [13] 0.0219% [at 0.349 µM] | activity change, negative = inhibition [14] 5.36% [at 0.349 µM] | activation [15] 1.36% [at 0.349 µM] | activation [16] -6.8% [at 0.349 µM] | activity change, negative = inhibition [17] -0.0361% [at 0.348 µM]

C/C=C1\C(=O)C[C@H]2[C@@H]3CCC4=CC(=O)CC[C@]4(C)[C@H]3CC[C@]12C
inactive: Potency [1] | Potency [3] | Potency [4] | Potency [5] | Potency [6] | Potency [7] | Potency [18] | Potency [10] | Potency [11] | Potency [14] | Potency [16] | Potency [17]
active: Potency [2] 2.13 µM

CC(C)(CO)C(O)C(=O)NCCCO (stereo not drawn)
inactive: Potency [1] | Potency [2] | Potency [3] | Potency [4] | Potency [5] | Potency [6] | Potency [7] | Potency [18] | Potency [12] | Potency [13] | Potency [14] | Potency [17]

CC(=O)OCC(=O)[C@@]12OC(C)(C)O[C@@H]1C[C@H]1[C@@H]3C[C@H](F)C4=CC(=O)C=C[C@]4(C)[C@@]3(F)[C@@H](O)C[C@@]12C
inactive: Potency [1] | Potency [2] | Potency [3] | Potency [4] | Potency [5] | Potency [6] | Potency [7] | Potency [18] | Potency [14] | Potency [17]

Nc1ccn([C@@H]2O[C@H](CO)[C@@H](O)[C@@H]2O)c(=O)n1
inactive: Potency [1] | Potency [2] | Potency [3] | Potency [4] | Potency [5] | Potency [6] | Potency [7] | Potency [18] | Potency [12] | Potency [13] | Potency [14] | Potency [17]

O=C(O)c1c2ccccc2cc2ccccc12
active: Potency [2] 48.4 µM
inactive: Potency [1] | Potency [3] | Potency [4] | Potency [5] | Potency [6] | Potency [7] | Potency [19] | Potency [8] | Potency [9] | Potency [10] | Potency [11] | Potency [13] | Potency [14] | Potency [15] | Potency [16] | Potency [17]

Cc1ccc(N)cc1O
active: Potency [2] 24.3 µM | Potency [6] 40.8 µM
inactive: Potency [1] | Potency [3] | Potency [4] | Potency [5] | Potency [7] | Potency [8] | Potency [9] | Potency [10] | Potency [11]
